In PubChem BioAssay (NCI):
About 79,000 compounds went through this panel and 15% of them were active in at least one assay; those are over-represented in the sample as a whole. Cut-off read from the data, not from the text of the source: active = growth inhibition above about 70%; inactive = the rest.

Experiments:
[1] = NCI Yeast Anticancer Drug Screen. Data for the rad50 strain (AID 155);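 note: 0% = growth of vehicle-only cultures of the same strain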; settings: S. cerevisiae rad50 strain growth inhibition; at 50.0 µM; stronger effect = higher value
Outline: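 A DNA repair-deficient yeast mutant serves as the test organism; compound-induced growth inhibition is calculated against vehicle-treated cells.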

[2] = NCI Yeast Anticancer Drug Screen. Data for the mec2-1 strain (AID 157); settings: S. cerevisiae mec2-1 strain, at 50.0 µM, stronger effect = higher value
Outline: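 Growth inhibition is read against vehicle-treated controls after compound exposure of the mec2-1 yeast strain, which is defective in DNA damage repair or cell cycle control.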

[3] = NCI Yeast Anticancer Drug Screen. Data for the sgs1 mgt1 strain (AID 161);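 note: 0% = growth of cultures given vehicle only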; settings: S. cerevisiae sgs1 mgt1 strain, at 50.0 µM, stronger effect = higher value
Outline: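 Growth of a repair-deficient yeast mutant was monitored after compound treatment and expressed as inhibition relative to vehicle-treated cultures.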

[4] = NCI Yeast Anticancer Drug Screen. Data for the cln2 rad14 strain (AID 165);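 note: 0% = growth equal to vehicle treated cultures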; settings: S. cerevisiae cln2 rad14 strain, at 50.0 µM, stronger effect = higher value
Outline: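 Growth inhibition, relative to vehicle-treated controls, is the read-out. The test organism is a yeast strain with defined genetic alterations, cln2 rad14.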

[5] = NCI Yeast Anticancer Drug Screen. Data for the bub3 strain (AID 167); settings: S. cerevisiae bub3 mutant strain, at 50.0 µM, stronger effect = higher value
Outline: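 Inhibition values come from growth of compound-treated mutant yeast normalised to vehicle-treated controls.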

[6] = NCI Yeast Anticancer Drug Screen. Data for the mlh1 rad18 strain (AID 175); settings: S. cerevisiae mlh1 rad18 strain growth inhibition; at 50.0 µM; stronger effect = higher value
Outline: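 Cells of a genetically altered yeast strain, deficient in DNA damage repair, were treated with compound. Their growth was then compared with that of vehicle-treated cultures to give inhibition.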

Measured: growth inhibition

O=c1c(O)c(-c2cccnc2)oc2ccc(Cl)cc12
inactive: [1] -2.1% | [2] 17.8% | [3] 12.8% | [4] 21.6% | [5] 16.7% | [6] 0.4%

O=C(NCCCCCCNC(=O)Oc1ccccc1F)Oc1ccccc1F
inactive: [1] -13.6% | [2] -14.5% | [3] -6.5% | [4] -0.05% | [5] 6.4% | [6] -20.9%

CCOC(=O)C(NC(C)=O)C(O)c1ccc(Cl)cc1Cl (stereo unspecified)
inactive: [1] 18.4% | [2] 3.4% | [3] 0.05% | [4] -45.9% | [5] -9.4% | [6] 19.7%

C=CCCC(=O)OC(C)(C)C
inactive: [1] 16.8% | [2] -15.4% | [3] 21.4% | [4] 7.2% | [5] 6.1% | [6] 1.95%

O=C(NN1C(=O)CSC1c1ccc(F)cc1)c1ccncc1 (stereo unspecified)
inactive: [1] -4.2% | [2] 1.1% | [3] 4.15% | [4] -6.75% | [5] 7.95% | [6] 11.8%

CC1(Cn2ccc(=O)[nH]c2=O)CC(C2(C)OCCO2)C(=O)O1 (stereo unspecified)
inactive: [1] -16.6% | [2] -22.3% | [3] -33.1% | [4] -30.7% | [5] -19% | [6] -14.4%

CCC(O)C(CC)[N+](=O)[O-] (stereo unspecified)
inactive: [1] -4.45% | [2] -17.4% | [3] -2.75% | [4] 4.05% | [5] -2.8% | [6] 5.5%

S=C(NCc1ccncc1)Nc1ccccc1Cl
inactive: [1] 2.75% | [2] -0.5% | [3] -4.7% | [4] 12.7% | [5] 6.1% | [6] 9.55%

CC(C)CC1N=C(OCc2ccccc2)OC1=O (stereo unspecified)
inactive: [1] -16.6% | [2] -79.5% | [3] -20.4% | [4] -15.7% | [5] 5.25% | [6] -14.2%

CCN(CC)CCO/N=C(\c1ccccc1)c1ccccn1
inactive: [1] 4.6% | [2] -5.95% | [3] 16.9% | [4] -78.3% | [5] 10.7% | [6] 1.2%

CCCC1CC(=O)NC1C(=O)O (stereo unspecified)
inactive: [1] -8.75% | [2] -7.85% | [3] -6.85% | [4] -21.9% | [5] -5.25% | [6] -24.4%

Cn1c(=O)[nH]c(=O)c2[nH]c(=O)c(=O)n(C)c21
inactive: [1] -3.15% | [2] 23.3% | [3] 1.55% | [4] -1.9% | [5] -9.5% | [6] -13.1%

Cc1ccc(O)c(C(=O)C[n+]2ccccc2)c1
inactive: [1] -12.8% | [2] -9.65% | [3] -1.25% | [4] 1.2% | [5] 0.1% | [6] -0.55%

Cc1cn(C2CC(O)C(CO)O2)c(=O)[nH]c1=S (stereo unspecified)
inactive: [1] 9.05% | [2] -7.25% | [3] -3.5% | [4] -37.3% | [5] 14.2% | [6] 13.2%

CCOC(=O)/C(C#N)=C/NCC1CC1
inactive: [1] -21.8% | [2] -33.5% | [3] 1.6% | [4] 10.6% | [5] -33.2% | [6] -22.6%

Cn1c2ccccc2n2c(=O)c3c(c(C#N)c12)CCCC3
inactive: [1] -31.1% | [2] -35.2% | [3] -3.1% | [4] -0.35% | [5] -20.6% | [6] -21.7%

CC(O)C(O)C(O)C1OC1=O (stereo unspecified)
inactive: [1] 0.95% | [2] -9.8% | [3] 0.75% | [4] -43% | [5] -8.9% | [6] -1.05%

Cc1cccc(C)c1NC=O
inactive: [1] 4.7% | [2] -2.35% | [3] -3.3% | [4] 1.45% | [5] -9.8% | [6] 8.9%

N#CCCN(C1=NN(C(=O)CC(=O)Nc2ccccc2)C(c2ccccc2)C1)c1ccccc1Cl (stereo unspecified)
inactive: [1] -5.05% | [2] -3.9% | [3] -36% | [4] 27.9% | [5] -1.15% | [6] -9.2%

CCOc1ccc(/C=C2\N=C(c3ccccc3)OC2=O)cc1OC
inactive: [1] 8.5% | [2] 12.5% | [3] 4% | [4] 0.75% | [5] 5.85% | [6] 2.4%

CC(C)(C)OC(=O)NC(Cc1ccc(OC(C)(C)C)cc1)C(=O)N[C@H]1CC[C@H](C(=O)O)C1 (stereo partly specified)
inactive: [1] -6.6% | [2] -1.25% | [3] -8% | [4] -7.85% | [5] 11.2% | [6] 10%

C=C(C)[N+]([O-])=NC
inactive: [1] -6.75% | [2] 3.5% | [3] -2.8% | [4] 30.1% | [5] -10.8% | [6] 0.75%

O=c1oc2ccc3ccccc3c2cc1-c1c[nH]c2ccccc12
inactive: [1] 10.7% | [2] 10% | [3] 15.2% | [4] 11.6% | [5] 6.05% | [6] 7.05%

CC(C)(CO)N1CCN(C(=S)Nc2ccccc2)CC1
inactive: [1] 17.9% | [2] -2.6% | [3] -0.3% | [4] -1.9% | [5] -10.8% | [6] 17.8%

CCCCCCCCCCCCCCCCSS(=O)(=O)O
inactive: [1] 8.5% | [2] 15.7% | [3] 15.8% | [4] -1.15% | [5] 0.15% | [6] 4.9%

CC(=O)c1ccc(OCc2ccccc2)cc1OCc1ccccc1
inactive: [1] 7% | [2] 4.5% | [3] -9.8% | [4] 11.7% | [5] 4.8% | [6] -18.6%

COC1=C(NCC(C)C)C(=O)C(OC)=C(NCC(C)C)C1=O
inactive: [1] -3.05% | [2] 8.75% | [3] 1.7% | [4] -57.7% | [5] 3.25% | [6] -12.1%

O=C(Nc1cccc2c1C(=O)c1c(NC(=O)c3ccccc3)ccc(Nc3cccc4c3C(=O)c3ccccc3C4=O)c1C2=O)c1ccccc1
inactive: [1] 8.05% | [2] -2.65% | [3] 0.9% | [4] 10% | [5] 9.05% | [6] 3.45%

O=C(c1ccccc1)c1nc2ccc(Cl)cc2cc1C(Br)Br
inactive: [1] 17.9% | [2] -2.75% | [3] 25.1% | [4] 15.1% | [5] 28.8% | [6] 17.9%

CC(C)=CCS(=O)c1ccccc1NC1=CC(=O)CC(C)(C)C1 (stereo unspecified)
inactive: [1] -16.2% | [2] -26.1% | [3] -37.6% | [4] -7.55% | [5] -5.8% | [6] -3.55%

C[C@@H]1C(N2CCCC2)=CC(=O)OC1c1ccccc1 (stereo partly specified)
inactive: [1] -3.65% | [2] -11.1% | [3] 11.3% | [4] -6.4% | [5] -1.3% | [6] 1.95%

CC1(C)OC(C(CCl)OS(C)(=O)=O)C(C(CCl)OS(C)(=O)=O)O1 (stereo unspecified)
inactive: [1] 4.2% | [2] -6.1% | [3] -5.7% | [4] 24.9% | [5] -3.5% | [6] 6.95%

Cc1ccc(Cl)cc1N=C=S
inactive: [1] -22% | [2] -18.8% | [3] 6% | [4] -4.6% | [5] -38.4% | [6] -11.2%

CCCCCCCCCCCCCCCOc1ccc2ccccc2c1
inactive: [1] -11.4% | [2] 8.2% | [3] -5.8% | [4] -27.7% | [5] -7.05% | [6] -35.1%

O=[N+]([O-])C(/C=C(\Cl)[N+](=O)[O-])=C(N1CCCCC1)N1CCCCC1
inactive: [1] 10.8% | [2] -1.8% | [3] 5.85% | [4] -5.55% | [5] 26.2% | [6] 18.1%

C=CCN1C(=O)C/C(=C2/CCC(=O)N2CC=C)C1=O
inactive: [1] -11.1% | [2] -27.4% | [3] -16% | [4] 3.6% | [5] 1.8% | [6] -9.8%

CCCCCCCCCCCCCCCCCCCC/C=C/C1CC(=O)OC1=O (stereo unspecified)
inactive: [1] -4.8% | [2] -6% | [3] 16.9% | [4] 26.8% | [5] 16.9% | [6] 7.1%

O=CSC(=Nc1ccc(Cl)cc1)NC(=O)COc1ccc(Cl)cc1
inactive: [1] 5.05% | [2] -21.4% | [3] 58.9% | [4] -22.4% | [5] 33.3% | [6] 12.3%

CCOC(=O)c1[nH]n(-c2ccccc2)c(=O)c1/C=N/C(=S)NCCc1ccc(OC)c(OC)c1
inactive: [1] 2.05% | [2] -0.6% | [3] 5.4% | [4] -10.8% | [5] -21% | [6] 13.2%

CC(C)CCCC(C)C1CCC2(C)C3CCC4C(C)(C)C(OCC(C)(C)C)CCC4(C)C3CCC12C (stereo unspecified)
inactive: [1] 34% | [2] -5.5% | [3] 4.7% | [4] 7.3% | [5] -0.15% | [6] -5.4%

Clc1ccc2cn[nH]c2c1
inactive: [1] -50.4% | [2] -28.1% | [3] -23.2% | [4] 3.3% | [5] -18.9% | [6] -9.3%
